Source: PubChem BioAssay
DT40 TDP1 no CPT – qHTS for Inhibitors of human tyrosyl-DNA phosphodiesterase 1 (TDP1): qHTS in cells in absence of CPT. DT40 Tdp1-/- hTDP1 cells, no CPT, ATP luminescence, 48 h. Potency, µM (top dose mostly 46.2 µM), most hits filed as inhibitors. actives 15% (n = 420,000). AID 686978, 2013; further: nearly all actives have a fitted effect of over 55% in size
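Cells were dispensed at 400 per well, compounds added by pin tool, plates incubated ≥48 hr at 37 °C, then CellTiter-Glo added for 30 min at room temperature before luminescence reading. Line: DT40 Tdp1-/- complemented with hTDP1; camptothecin omitted.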
IL1B secr inh – blocks inflammasome-driven IL-1 beta release. THP-1 LPS/ATP IL-1B secretion, AlphaLISA, 16 h; active compounds read low. activity change, % at 57.5 µM. actives 4.7% (n = 360,000); in the data active means activity change below about -50%; inconclusive means mostly about -30% to -49%
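THP-1 cells pretreated 1 hr with compounds (up to 57.5 uM final), then stimulated with LPS (250 ng/mL final) plus ATP (1.25 mM final); secreted IL-1B measured by AlphaLISA after 16 hr, decreased signal indicating inhibition.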
ALOX12 inh – ALOX12 (human) lipoxygenase inhibition | Potency, µM (series often up to 108 µM), usual class: inhibitors | actives 1.1% (n = 580,000) | P18054 | purified 12hLO, xylenol orange hydroperoxide absorbance | AID 1671190
Target sequence (P18054 whole entry, looked up): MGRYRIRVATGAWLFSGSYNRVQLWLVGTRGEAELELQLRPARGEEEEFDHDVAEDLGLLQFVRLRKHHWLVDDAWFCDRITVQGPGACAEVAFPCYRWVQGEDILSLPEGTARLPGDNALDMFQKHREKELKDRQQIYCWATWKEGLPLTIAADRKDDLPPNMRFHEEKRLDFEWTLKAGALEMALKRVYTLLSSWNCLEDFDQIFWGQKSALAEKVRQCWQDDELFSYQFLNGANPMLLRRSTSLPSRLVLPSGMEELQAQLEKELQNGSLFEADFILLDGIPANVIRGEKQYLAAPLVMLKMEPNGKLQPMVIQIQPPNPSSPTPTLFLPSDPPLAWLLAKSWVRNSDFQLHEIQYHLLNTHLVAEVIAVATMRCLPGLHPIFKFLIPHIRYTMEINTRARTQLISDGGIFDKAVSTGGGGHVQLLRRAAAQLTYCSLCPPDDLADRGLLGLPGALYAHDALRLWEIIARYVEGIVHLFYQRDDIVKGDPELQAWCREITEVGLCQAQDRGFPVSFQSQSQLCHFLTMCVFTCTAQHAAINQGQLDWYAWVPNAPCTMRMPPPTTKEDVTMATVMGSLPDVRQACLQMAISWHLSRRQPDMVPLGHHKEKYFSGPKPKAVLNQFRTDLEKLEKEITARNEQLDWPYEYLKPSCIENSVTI
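Purified human 12hLO at 150 nM in 25 mM Hepes, 0.01% Triton X-100, pH 7.0, preincubated 15 min at room temperature with compound. Reaction started with 40 uM arachidonic acid, 30 min at room temperature. Hydroperoxide measured by Fe-xylenol orange, 573/405 nm absorbance ratio.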
HT1080 IDH1KD tx – HT-1080 IDH1 knockdown cell toxicity (counter line) | HT-1080 IDH1 knockdown viability, ATP luminescence, 48 h | Potency, µM (top dose mostly 46.1 µM), most hits filed as cytotoxic | actives 2% (n = 360,000) | AID 686971
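Luminescent ATP read-out (CellTiter-Glo, 10 min at room temperature) after 48 h compound exposure at 37 °C gave viability of IDH1-knockdown HT-1080 cells. Activity was normalised to DMSO and cell-free wells, then fitted as concentration-response curves.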
DT40 TDP1 CPT – DT40-hTDP1 cell growth loss with CPT; chicken DT40 Tdp1-/-;hTDP1 cells + 20 nM CPT, ATP luminescence, 48 h; Potency, µM (titrated, usually from 46.2 µM), usual class: inhibitors; actives 12% (n = 420,000); AID 686979; further: nearly all actives have a fitted effect of over 55% in size
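Chicken DT40 Tdp1-/- cells complemented with human TDP1, 400 cells/well, exposed to compounds plus 20 nM camptothecin for at least 48 h at 37 C; viability read as ATP content by CellTiter-Glo luminescence.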
HT1080-NT tox – kills 2HG-producing HT-1080-NT fibrosarcoma cells; actives 1.6% (n = 360,000); HT-1080-NT fibrosarcoma viability, CellTiter-Glo ATP luminescence, 48 h; Potency, µM (titrated, usually from 46.1 µM), hits mostly cytotoxic;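 further: NT is the 2HG producing partner of a matched IDH1 knockdown line; nearly all actives have a fitted effect of over 55% in size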
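Toxicity toward the 2HG-producing NT line was scored as %Activity, normalised to DMSO and no-cell wells, from CellTiter-Glo luminescence after 48 hours' treatment.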
Hits are given with their value; 0 = inactive; ? = inconclusive; - = no result given; ! = not active in a repeat; [ ] = another dose, or the depositor's remark. The entries come from a sample that favours hits as a whole. Unless noted, the call rests on the fitted dose curve; in most records, active means well fitted curve in the direction sought with a large enough effect; inconclusive means small, poorly fitted or top-dose-only effect, or another doubt; inactive means no such curve, though single readings can be large; an effect the other way counts as inactive or inconclusive.

SMILES	DT40 TDP1 no CPT	IL1B secr inh	ALOX12 inh	HT1080 IDH1KD tx	DT40 TDP1 CPT	HT1080-NT tox
Cc1ccc(N=Cc2nc(-c3ccco3)oc2O)cc1	?	-	?	0[9.24 µM]	0	0
CC(C)NC(=O)/C=C/c1ccc(Br)cc1	-	-	0	-	-	-
CCNC(=S)Nc1ccc(N(c2ccccc2)C(C)C)cc1	21µM	0	0	?	26µM	?
c1cc2c(cc1OC1CN(CC3CC3)C1)OCO2	-	-	0[12.5 µM]	-	-	-
Cc1ccc([C@@H]2CN(C(=O)c3cn(CCN)nn3)C[C@H]2NC(=O)C2CC2)cc1	-	-	0	-	-	-
COc1cccc(OC)c1C(=O)Nc1c(C(=O)N2CCN(Cc3ccccc3)CC2)oc2ccccc12	-	-	0	-	-	-
CC1(C)CC2(C)OC(=N)C1(C#N)C2(C#N)C#N (stereo not drawn)	15µM	-101	0	?	?	?
Cc1ccccc1NC(=O)N1CCC(CCNC(=O)c2ccccc2)CC1	-	-	0	-	-	-
CCn1cnc2cc(NCc3nc4ccccc4n3Cc3ccccc3)ccc21	?	0	0	0	15µM	0
CC(C)(Oc1ccc(Cl)cc1)C(=O)N(Cc1ccccc1)c1ccccn1	18µM	0	0	0	?	0
CC(C)OCCCNC(=O)c1ccccc1-c1ncc(-c2ccc(F)cc2)o1	-	-	0	-	-	-
COc1ccc(-c2cn[nH]c2-c2ccc(OC)cc2O)cc1	?	-84	0	?	?	?
COCc1cccc(-c2csc(C(C)(NC(C)=O)c3ccccc3)n2)c1 (stereo not drawn)	18µM	0	0	0	23µM	0
COC(=O)c1c(C)cccc1C1CN=NC12Cc1ccccc1C2=O (stereo not drawn)	?	-90	0	0	15µM	0
COc1ccc2c(c1)N(C[C@H](C)CN(C)C)c1ccccc1S2	?	?	?	20.6µM	?	23.1µM
CC(C)CCNC(=O)Nc1ccc2c(c1)N(C)C(=O)CS2	?	0	0	0	0	0
O=C(Nc1cccc(S(=O)(=O)N2CCOCC2)c1)c1nc(-c2ccccc2)n(-c2ccccc2)n1	-	-	0	-	-	-
Cc1oc2ccn(Cc3cccc(F)c3)c(=O)c2c1C(=O)NC1CCCC1	-	-	0	-	-	-
CCCn1cnc2c1CN(S(=O)(=O)c1ccc(F)cc1)[C@H](C(=O)OC)C2	-	-	0	-	-	-
CCNc1nc(NCC)nc(-n2nc(C)cc2C)n1	2.59µM	0	0	0.891µM	2.31µM	2µM
CC(C)c1noc(-c2cn(C3CCN(C(=O)c4ccc(C#N)cc4)CC3)nn2)n1	-	-	0	-	-	-
COc1ccc(/C=C/C(=O)O)cc1	?	0	0	0	0	0
Cc1cccc(NS(=O)(=O)c2c(C)nc3sccn3c2=O)c1C	0	-	0	-	0	-
Cc1ccc(CNC(=O)NCC(=O)Nc2cccc(C(F)(F)F)c2)cc1	-	-	0	-	-	-
Cc1cc(Nc2cccc(Cl)c2)nc2ccc(NC(=O)c3cccc(N(C)C)c3)cc12	7.31µM	-	0	-	13µM	-
SMILES	DT40 TDP1 no CPT	IL1B secr inh	ALOX12 inh	HT1080 IDH1KD tx	DT40 TDP1 CPT	HT1080-NT tox
Cc1ccccc1OCCn1c(CCNC(=O)C2CCCCC2)nc2ccccc21	18µM	-	0	-	?	-
COc1ccc(C(O)(C2CCCCC2)C(CN2CCOCC2)c2ccccc2)cc1 (stereo not drawn)	?	0	0	?	25.9µM	?
CC(C)c1ccc(NC(=S)NN(c2ccccc2)c2ccccc2)cc1	26µM	0	40µM	0	13µM	0
Cc1ccc(S(=O)(=O)/N=C2/NC(=O)/C(=C/c3cc([N+](=O)[O-])ccc3O)S2)cc1	0	0	10µM	0	0	0
CC(C(=O)Nc1ccc(S(=O)(=O)N2CCCC2)cc1)N1CCN(c2ccccc2O)CC1 (stereo not drawn)	23µM	0	0	0	?	0
C=C[C@H]1C(C(=O)OCC)=CC[C@@H](c2ccccc2)N1S(=O)(=O)c1ccc(C)cc1	20.6µM	0	0	0	23.1µM	0
CCCn1c(C2CCCN2c2nc(-c3ccc(C)cc3)cs2)nc2ccccc21 (stereo not drawn)	?	0	0	?	?	?
COc1c(Cl)cc(C(=O)Nc2ccccc2-c2ccccc2)cc1Cl	29µM	?	0	0	?	0
Cc1noc(C)c1C(=O)OCC(=O)c1c(N)n(CC(C)C)c(=O)n(C)c1=O	?	0	0	0	18µM	0
CCn1cc(S(=O)(=O)N2CCC(c3noc(-c4ccccc4)n3)C2)cn1 (stereo not drawn)	-	-	0	-	-	-
O=C(NCC(F)(F)F)C1CCCN(c2nc3ncccc3o2)C1 (stereo not drawn)	-	-	0	-	-	-
CCOC(=O)c1c(CN(CC)CC)n(-c2ccccc2)c2ccc(O)cc12	?	-60.3	0	0	?	0
CCCc1nc(SC2CCCC2)c2c(=O)n(C)c(=O)n(C)c2n1	23.1µM	0	0	0	23.1µM	0
O=C(CCS(=O)(=O)c1nc(-c2cccs2)cc(C(F)(F)F)n1)Nc1cc(Br)ccc1O	1.2µM	-	0	-	0.65µM	-
Cc1cc(C)cc(Cn2c3ccc(NC(=O)NCc4ccccc4)cc3c(=O)n2C)c1	?	0	0	0	?	0
CCCNC(=O)C1(C)CCCN(C(=O)Cc2ccc(OC)cc2)C1 (stereo not drawn)	0	0	0	0	0	0
CCOC(=O)CSc1cccc2cccnc12	5.8µM	0	?	?	5.8µM	0
CC(=O)O[C@]1(C(C)=O)CC[C@H]2[C@@H]3C=C(Cl)C4=CC(=O)CC[C@]4(C)[C@H]3CC[C@@]21C	21µM	0	0	0	?	0
COc1ccc(-c2cc(C)no2)cc1S(=O)(=O)N1CCN(c2ccccc2F)CC1	?	0	0	0	?	0
CC1(C)C[C@H](NC(=O)c2cccc(F)c2)[C@@]2(CCC(=O)NCc3ccco3)CC[C@](C)(O)C[C@@H]12	-	-	0	-	-	-
COc1ccccc1-c1cc(C(=O)N2CCCC2)nc2c1cnn2C	-	-	0[6.33 µM]	-	-	-
CC(C)(C)NC(=O)C(c1ccc(O)cc1)N(C(=O)Cn1nnc(-c2ccc(F)cc2)n1)c1ccccc1F (stereo not drawn)	16.4µM	?	0	0	?	0
